Results reported in the supplement of paper PMC6089552.
Hit rate of the full screen: of about 3,200 compounds, about 300 (9.4%) showed activity. What follows is part of a selection rich in actives, with near analogues and random picks from the rest.

System: A673/TR/shEF
Assay: cell viability (LOESS-normalised, relative to median of negative controls) (log2 ratio); higher = more viable cells (less compound effect), active = hit call of the paper (over 3 MAD below the median)
Conditions: treatment time: 72 h
In short: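 Viability of A673/TR/shEF Ewing sarcoma cells was determined by CellTiter-Glo luminescence. The cells, at 1,500 per well in 384-well plates, were grown with or without doxycycline from 24 h before compound addition to switch on EWS-FLI1 shRNA knockdown, then exposed for three days to library compounds at two or more concentrations or to DMSO controls. Signals were LOESS-corrected plate by plate, normalised to the negative-control median and log2-transformed.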

[1] = 0.25 µM, library screen: screen1, EWS-FLI1 expression: high (no doxycycline)
[2] = 0.25 µM, library screen: screen1, EWS-FLI1 expression: low (doxycycline-induced shRNA knockdown)
[3] = 2.5 µM, library screen: screen1, EWS-FLI1 expression: high (no doxycycline)
[4] = 2.5 µM, library screen: screen1, EWS-FLI1 expression: low (doxycycline-induced shRNA knockdown)
[5] = 0.25 µM, library screen: screen2, EWS-FLI1 expression: high (no doxycycline)
[6] = 0.25 µM, library screen: screen2, EWS-FLI1 expression: low (doxycycline-induced shRNA knockdown)
[7] = 2.5 µM, library screen: screen2, EWS-FLI1 expression: high (no doxycycline)
[8] = 2.5 µM, library screen: screen2, EWS-FLI1 expression: low (doxycycline-induced shRNA knockdown)
[9] = 0.103 µM, library screen: screen3, EWS-FLI1 expression: high (no doxycycline)
[10] = 0.103 µM, library screen: screen3, EWS-FLI1 expression: low (doxycycline-induced shRNA knockdown)
[11] = 0.308 µM, library screen: screen3, EWS-FLI1 expression: high (no doxycycline)
[12] = 0.308 µM, library screen: screen3, EWS-FLI1 expression: low (doxycycline-induced shRNA knockdown)
[13] = 0.926 µM, library screen: screen3, EWS-FLI1 expression: high (no doxycycline)
[14] = 0.926 µM, library screen: screen3, EWS-FLI1 expression: low (doxycycline-induced shRNA knockdown)
[15] = 2.8 µM, library screen: screen3, EWS-FLI1 expression: high (no doxycycline)
[16] = 2.8 µM, library screen: screen3, EWS-FLI1 expression: low (doxycycline-induced shRNA knockdown)
[17] = 8.3 µM, library screen: screen3, EWS-FLI1 expression: high (no doxycycline)
[18] = 8.3 µM, library screen: screen3, EWS-FLI1 expression: low (doxycycline-induced shRNA knockdown)
[19] = 25 µM, library screen: screen3, EWS-FLI1 expression: high (no doxycycline)
[20] = 25 µM, library screen: screen3, EWS-FLI1 expression: low (doxycycline-induced shRNA knockdown)

Measured: cell viability (log2)

CCOC(=O)c1c(C)cc(O)cc1O
inactive: [1] 0.0788 | [2] 0.0693 | [3] 0.0357 | [4] 0.0819

CC1=C(C(=O)OC2CCCC2)C(c2coc3ccccc3c2=O)C2=C(CC(C)(C)CC2=O)N1 (stereo not drawn)
inactive: [1] 0.0783 | [2] 0.0738 | [3] 0.145 | [4] 0.0146

CN(C)CCN(Cc1ccccc1)c1ccccn1
inactive: [1] 0.0764 | [2] 0.111 | [3] 0.247 | [4] 0.229

C#CCN(C)CCCOc1ccc(Cl)cc1Cl
inactive: [5] 0.27 | [6] 0.097 | [7] 0.132 | [8] 0.147

C#CCN(C)Cc1ccccc1
active: [7] -1.76 | [8] -2.08
inactive: [1] 0.0858 | [2] 0.0954 | [5] 0.078 | [6] -0.0346 | [3] 0.175 | [4] 0.102

COc1ccc(CN2CCN(Cc3ccc(OC)c(OC)c3OC)CC2)cc1Br
inactive: [1] 0.104 | [2] 0.0582 | [3] 0.0165 | [4] 0.0422

Cc1ccc(OCC(=O)N2CCC(C)CC2)c(C)c1
inactive: [1] 0.0605 | [2] 0.118 | [3] 0.14 | [4] 0.114

COc1ccc2c(c1)CCC1=CC(=O)CC[C@@]12C
inactive: [1] 0.0515 | [2] 0.00881 | [3] 0.19 | [4] 0.155

CC1C2C(CC3C4CC[C@@H]5CC(=O)CC[C@]5(C)C4CC[C@@]32C)OC12CC[C@@H](C)CO2 (stereo partly drawn)
inactive: [1] 0.0621 | [2] 0.0593 | [3] 0.124 | [4] 0.0882

COCCN1C(=O)/C(=C\c2ccc(-c3ccc(Br)cc3)o2)SC1=S
inactive: [1] 0.0753 | [2] 0.00476 | [3] 0.101 | [4] 0.0615

O=C(O)CCC(NC(=O)c1ccccc1C(=O)O)C(=O)O (stereo not drawn)
inactive: [5] 0.0764 | [6] 0.0149 | [7] 0.157 | [8] 0.0718

CN(Cc1cnc2nc(N)nc(N)c2n1)c1ccc(C(=O)N[C@@H](CCC(=O)O)C(=O)O)cc1
inactive: 0.025 µM, library screen: screen2, EWS-FLI1 expression: high (no doxycycline) 0.0134 | 0.025 µM, library screen: screen2, EWS-FLI1 expression: low (doxycycline-induced shRNA knockdown) 0.0597 | [9] -0.0597 | [10] 0.0506 | [6] 0.0894 | [12] 0.0568 | [14] 0.0108 | [8] 0.0271 | [16] 0.0377 | [18] 0.0521 | 25 µM, library screen: screen2, EWS-FLI1 expression: low (doxycycline-induced shRNA knockdown) 0.0873 | [20] 0.0291
active: [5] -0.406 | [11] -0.512 | [13] -0.53 | [7] -0.754 | [15] -0.711 | [17] -0.751 | 25 µM, library screen: screen2, EWS-FLI1 expression: high (no doxycycline) -0.743 | [19] -0.797

CCCCCN(CCCCC)C(=O)C(CCC(=O)O)NC(=O)c1ccc(Cl)c(Cl)c1 (stereo not drawn)
inactive: [5] 0.131 | [6] 0.0648 | [7] 0.114 | [8] 0.0564

Nc1nc(=O)c2nc(CNc3ccc(C(=O)N[C@@H](CCC(=O)O)C(=O)O)cc3)cnc2[nH]1
inactive: [1] 0.0181 | [2] 0.031 | [3] 0.0902 | [4] 0.0775

Nc1nc(N)c2nc(CNc3ccc(C(=O)N[C@@H](CCC(=O)O)C(=O)O)cc3)cnc2n1
inactive: [5] 0.137 | [6] 0.126 | [3] 0.122 | [4] 0.141 | [7] 0.123 | [8] 0.134
active: [1] -1.62 | [2] -0.186

CN(Cc1cnc2nc(N)nc(N)c2n1)c1ccc(C(=O)N[C@H](CCC(=O)O)C(=O)O)cc1
inactive: [5] 0.209 | [6] 0.115 | [7] 0.0762 | [8] 0.165

CC(=O)O[C@H]1CC2(C)[C@@H](C[C@@H](O)[C@H]3[C@@]4(C)CC[C@@H](O)[C@@H](C)[C@@H]4CC[C@@]32C)/C1=C(/CCC=C(C)C)C(=O)O (stereo partly drawn)
inactive: [5] 0.0714 | [6] 0.0604 | [7] 0.159 | [8] 0.0152

CC1CCC2(CO)CCC3(C)C(=CCC4C5(C)CCC(O)C(C)(C)C5CCC43C)C2C1C (stereo not drawn)
inactive: [1] 0.00774 | [2] -0.0265 | [3] 0.0749 | [4] 0.092

Cn1cnc2c(F)c(Nc3ccc(Br)cc3Cl)c(C(=O)NOCCO)cc21
inactive: [9] -0.0515 | [10] 0.111 | [11] -0.109 | [12] 0.0965 | [14] 0.113 | [16] 0.014 | [18] 0.0549 | [20] -0.089
active: [13] -0.189 | [15] -0.222 | [17] -0.293 | [19] -0.303

Cc1ccccc1CN1CCN(Cc2ccco2)CC1
inactive: [1] 0.12 | [2] 0.0129 | [3] 0.0799 | [4] -0.0931

Cc1ccc(CN2CCN(Cc3c[nH]c4ccccc34)CC2)cc1
inactive: [1] 0.0521 | [2] 0.0225 | [3] 0.104 | [4] 0.0231

CC(=O)c1cc2c(cc1O)OC(C)(C)C=C2
inactive: [1] 0.16 | [2] -0.0151 | [3] 0.126 | [4] 0.0912

CC(C(=O)O)N1C(=O)C(=Cc2ccccn2)SC1=S (stereo not drawn)
active: [1] -2.05 | [2] -1.9
inactive: [3] 0.144 | [4] 0.106

CC(C(=O)O)N1C(=O)C(=Cc2cccnc2)SC1=S (stereo not drawn)
inactive: [1] -0.0281 | [2] 0.0107 | [3] 0.0923 | [4] -0.0695
